Read-out in assay [1]: Monokine induced gamma interferon (MIG), CXCL9 (gene 4283)
The experiment in a line: BSK_3C_MIG: BioMAP Diversity Plus: 3C Assay for Monokine induced gamma interferon (MIG) Biomarker Activity (AID 2283021).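 As to AC50: MIG protein level measured by immunoassay in the treated endothelial cultures.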 The note with it: primary human endothelial cells (HUVEC); actives raise or lower the signal. The essentials: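 Endothelial primary cells (human umbilical vein) are dosed with test chemical in the 3C system. MIG levels are measured by ELISA at 24 h and fitted in both directions relative to DMSO.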

The nature of assay [2]: BSK_3C_SRB: Viability Assessment in the BioMAP Diversity Plus: 3C Assay (AID 2283023).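 Also: fitted both ways against DMSO so a hit may be signal rise or drop.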 The note with it: primary human endothelial cells (HUVEC). The essentials:
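Overt cytotoxicity is gauged in parallel confluent HUVEC cultures by SRB total-protein staining at the time of biomarker measurement, 24 h after dosing. Gain or loss of signal is fitted versus DMSO.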

Read-out in assay [3]: Matrix Metallopeptidase 1 (MMP1), MMP1 (gene 4312)
The experiment in a line: BSK_BE3C_MMP1: BioMAP Diversity Plus: BE3C Assay for Matrix Metallopeptidase 1 (MMP1) Biomarker Activity (AID 2283024). The note with it: primary human bronchial epithelial cells; actives raise or lower the signal. The essentials:
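MMP1 signal, measured by ELISA after a 24 h chemical exposure of human primary bronchial epithelial cells, is analysed with bidirectional fitting using DMSO as negative control.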

The nature of assay [4]: BSK_3C_Vis: BioMAP Diversity Plus: 3C Assay for Morphology Visualization (AID 2283025).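 Also: fitted both ways so gain or loss versus DMSO counts.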 The note with it: primary human endothelial cells (HUVEC). The essentials: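 Morphology read by light microscopy serves as a background control for the multiplexed 3C assay in human umbilical vein endothelial cells, taken 24 h after dosing, with DMSO as the negative control and bidirectional curve fitting.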

Read-out in assay [5]: Pselectin, SELP (gene 6403)
The experiment in a line: BSK_4H_Pselectin: BioMAP Diversity Plus: 4H Assay for Pselectin Biomarker Activity (AID 2283026). The note with it: primary human endothelial cells (HUVEC); actives raise or lower the signal. The essentials:
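Endothelial primary cells (human umbilical vein) are dosed, incubated 24 h, and assayed for surface P-selectin by ELISA; responses in either direction are fitted relative to the DMSO negative control.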

A short description of assay [6]: BSK_4H_SRB: Viability Assessment in the BioMAP Diversity Plus: 4H Assay (AID 2283027).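 Also: cells exposed to compound for 24 h before staining.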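 As to AC50: curves fitted both ways versus DMSO so AC50 may be loss or gain.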 The note with it: primary human endothelial cells (HUVEC). The essentials:
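HUVEC, 24 h post-dose; 10% TCA fix, 0.1% SRB stain, A560 nm. Total protein = overt cytotoxicity, parallel to biomarker read. Bidirectional fit vs DMSO baseline.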

Assay [7] is described as follows: BSK_BE3C_SRB: Viability Assessment in the BioMAP Diversity Plus: BE3C Assay (AID 2283028).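 As to AC50: fitted both ways so AC50 may mark signal gain or loss versus DMSO.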 The note with it: primary human bronchial epithelial cells. The essentials: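 SRB total-protein staining (0.1%, after TCA fixation) of chemically dosed human bronchial epithelial primary cells at 24 h; DMSO serves as the negative control for bidirectional curve fitting.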

Read-out in assay [8]: Thrombomodulin, THBD (gene 7056)
Description: BSK_3C_Thrombomodulin: BioMAP Diversity Plus: 3C Assay for Thrombomodulin Biomarker Activity (AID 2283029). The note with it: primary human endothelial cells (HUVEC); actives raise or lower the signal. In short, it runs like this:
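Endothelial cells from umbilical vein are dosed with test chemical and incubated 24 h. Thrombomodulin is then quantified by ELISA, with DMSO serving as negative control and activity baseline.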

Read-out in assay [9]: Urokinase-type plasminogen activator receptor (uPAR), PLAUR (gene 5329)
Description: BSK_4H_uPAR: BioMAP Diversity Plus: 4H Assay for Urokinase-type plasminogen activator receptor (uPAR) Biomarker Activity (AID 2283030). The note with it: primary human endothelial cells (HUVEC); actives raise or lower the signal. In short, it runs like this: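 Endpoint derived via bidirectional curve fitting against DMSO baseline; readout was ELISA detection of uPAR on umbilical vein endothelial cells at 24 h post-treatment, with SRB-stained parallel cultures assessing cytotoxicity.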

Read-out in assay [10]: Vascular endothelial growth factor receptor 2 (Homo sapiens) (UniProt P35968)
Description: BSK_4H_VEGFRII: BioMAP Diversity Plus: 4H Assay for Vascular endothelial growth factor receptor 2 (VEGFR2) Biomarker Activity (AID 2283031).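 As to AC50: cell-surface VEGFR2 protein level quantified by ELISA.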 The note with it: primary human endothelial cells (HUVEC); actives raise or lower the signal. The essentials:
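In this multiplexed HUVEC system, biomarker ELISA was performed after 24 h chemical exposure. Parallel SRB staining (TCA fixation, 560 nm) tracked cytotoxicity; DMSO served as baseline.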

Read-out in assay [11]: Human Leukocyte Antigen - DR isotype (HLADR), HLA-DRA (gene 3122)
Description: BSK_BE3C_HLADR: BioMAP Diversity Plus: BE3C Assay for Human Leukocyte Antigen - DR isotype (HLADR) Biomarker Activity (AID 2283032). The note with it: primary human bronchial epithelial cells; actives raise or lower the signal. In short, it runs like this:
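Chemicals are dosed onto BE3C bronchial epithelial cultures of human origin and left 24 h. HLA-DR is then measured by ELISA, and the endpoint is fitted in both directions using DMSO as the activity baseline.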

Read-out in assay [12]: Vascular cell adhesion molecule 1 (VCAM1), VCAM1 (gene 7412)
Description: BSK_4H_VCAM1: BioMAP Diversity Plus: 4H Assay for Vascular cell adhesion molecule 1 (VCAM1) Biomarker Activity (AID 2283033).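 As to Outcome: cell-surface VCAM-1 protein measured by ELISA.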 The note with it: primary human endothelial cells (HUVEC); actives raise or lower the signal. The essentials:
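Chemicals are added to primary human umbilical vein endothelial cells. After 24 h, VCAM-1 levels are measured by ELISA. Values come from bidirectional fitting referenced to DMSO.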

Read-out in assay [13]: Interferon-gamma inducible Protein 10 (IP10), CXCL10 (gene 3627)
The experiment in a line: BSK_BE3C_IP10: BioMAP Diversity Plus: BE3C Assay for Interferon-gamma inducible Protein 10 (IP10) Biomarker Activity (AID 2283034). The note with it: primary human bronchial epithelial cells; actives raise or lower the signal. In short, it runs like this:
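IP-10 quantified by ELISA serves as the endpoint. Cells: primary human bronchial epithelium, read 24 h after compound addition. Activity is derived by bidirectional fitting with DMSO as negative control.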

Read-out in assay [14]: Monokine induced gamma interferon (MIG), CXCL9 (gene 4283)
The experiment in a line: BSK_BE3C_MIG: BioMAP Diversity Plus: BE3C Assay for Monokine induced gamma interferon (MIG) Biomarker Activity (AID 2283035).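 As to Outcome: MIG protein measured by ELISA in BE3C cultures after 24 h of dosing.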 The note with it: primary human bronchial epithelial cells; actives raise or lower the signal. In short, it runs like this:
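Dose cells (human primary bronchial epithelial), incubate 24 h, quantify MIG by ELISA, then fit concentration–response in both directions relative to DMSO control.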

Read-out in assay [15]: Transforming growth factor beta 1 (TGFb1), TGFB1 (gene 7040)
Description: BSK_BE3C_TGFb1: BioMAP Diversity Plus: BE3C Assay for Transforming growth factor beta 1 (TGFb1) Biomarker Activity (AID 2283036;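 as to Outcome: TGF-b1 protein level measured by ELISA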). The note with it: primary human bronchial epithelial cells; actives raise or lower the signal. In short, it runs like this:
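Bronchial epithelial primary cells are treated with test chemical, then TGF-b1 is quantified by ELISA after 24 hours. Values derive from bidirectional fitting against DMSO, with cytotoxicity checked by SRB staining in parallel cultures.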

Read-out in assay [16]: Plasminogen activator inhibitor-1 (PAI1), SERPINE1 (gene 5054)
Description: BSK_BE3C_PAI1: BioMAP Diversity Plus: BE3C Assay for Plasminogen activator inhibitor-1 (PAI1) Biomarker Activity (AID 2283037). The note with it: primary human bronchial epithelial cells; actives raise or lower the signal. The essentials:
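Values derive from bidirectional fitting against DMSO baseline of PAI-1 levels, measured by ELISA in human bronchial epithelial cells 24 h after compound addition.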

Read-out in assay [17]: urokinase plasminogen activator (uPA), PLAU (gene 5328)
Description: BSK_BE3C_uPA: BioMAP Diversity Plus: BE3C Assay for urokinase plasminogen activator (uPA) Biomarker Activity (AID 2283038).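 As to Outcome: uPA protein level quantified by ELISA in cell cultures; uPA read one day after compound addition.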 The note with it: primary human bronchial epithelial cells; actives raise or lower the signal. The essentials:
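Using confluent primary human lung bronchial epithelial cultures, we dosed chemicals, waited 24 h, then ran a uPA ELISA, fitting bidirectionally against DMSO.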

Read-out in assay [18]: Urokinase-type plasminogen activator receptor (uPAR), PLAUR (gene 5329)
The experiment in a line: BSK_BE3C_uPAR: BioMAP Diversity Plus: BE3C Assay for Urokinase-type plasminogen activator receptor (uPAR) Biomarker Activity (AID 2283039).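 As to Outcome: uPAR protein level measured by ELISA on the cells; cells exposed to compound for one day before measurement.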 The note with it: primary human bronchial epithelial cells; actives raise or lower the signal. In short, it runs like this: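 Steps: dose human primary bronchial epithelial cells, incubate 24 h, measure uPAR by ELISA, then fit gain- or loss-of-signal response bidirectionally relative to DMSO.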

Read-out in assay [19]: Interleukin-6 (IL6), IL6 (gene 3569)
Description: BSK_CASM3C_IL6: BioMAP Diversity Plus: CASM3C Assay for Interleukin-6 (IL6) Biomarker Activity for (AID 2283040). The note with it: primary human coronary artery smooth muscle cells; actives raise or lower the signal.

Outcome and AC50 data for 7 compounds are collected here from PubChem BioAssay (EPA / NIEHS).

The source made the active and inactive calls. The calls were made as follows: active = hit-call score of the fitted dose curve at least 0.9, where 1 is the maximum; inactive = score below 0.9.

Turning to `CC1(C)CON(Cc2ccccc2Cl)C1=O`, the outcome in [1], in assay [2], in assay [3], in assay [4], in assay [5] and in [6] was inactive. In addition, the result in assay [7], in [8], in assay [9], in assay [10], in assay [11] and in assay [12] was inactive. Moreover, the result in assay [13], in assay [14], in [16], in [17], in [18] and in assay [19] was inactive. Besides, the AC50 in assay [15] was 37.2 µM (active).

`O=C(Nc1ccccc1-c1ccc(Cl)cc1)c1cccnc1Cl`: the outcome in assay [1], in assay [2], in assay [3], in assay [5], in [6] and in [7] was inactive. Further, the result in assay [8], in [9], in assay [10], in assay [12], in [13] and in [14] was inactive. Further, the result in assay [15], in assay [16], in [17], in [18] and in assay [19] was inactive. The values for the half-maximal activity concentration (AC50) in assay [4] and in [11] were 39 µM (active) and 5.32 µM (active), respectively.

`CC(C)N1C(=O)N(c2ccccc2)CSC1=NC(C)(C)C`: the result in assay [1], in assay [8], in [10], in assay [14], in assay [15] and in assay [16] was inactive. Besides, the result in assay [17] and in assay [19] was inactive. In addition, the AC50 in [2] is 27.2 µM (active); in assay [3], 25.8 µM (active); in assay [4], 16.3 µM (active); in [5], 31.2 µM (active); in assay [6] it was 31.2 µM (active); in assay [7], 27.8 µM (active). The AC50 in assay [9] is 31.7 µM (active); in [11] it was 28.9 µM (active); in assay [12], 29.8 µM (active); in [13] it was 30.4 µM (active); in [18], 33.7 µM (active).

Turning to `CCNP(=S)(OC)O/C(C)=C/C(=O)OC(C)C` (stereo not drawn), the result in assay [1], in assay [2], in [3], in assay [4], in assay [5] and in assay [6] was inactive. Further, the result in assay [7], in assay [8], in assay [9], in assay [10], in assay [11] and in assay [12] was inactive. For the same compound, the result in assay [13], in [14], in assay [15], in assay [16], in assay [17] and in assay [18] was inactive. The outcome in assay [19] was inactive.

For `COP(=S)(OC)SCn1nnc2ccccc2c1=O`, the outcome in assay [1], in assay [2], in [3], in assay [4], in [6] and in assay [7] was inactive. Also, the outcome in [8], in assay [9], in assay [10], in assay [11], in assay [12] and in assay [13] was inactive. For the same compound, the outcome in assay [14], in assay [15], in [16], in [17], in [18] and in assay [19] was inactive. Besides, the AC50 in assay [5] was 35.1 µM (active).

For `Cc1ccc(N=CN(C)C=Nc2ccc(C)cc2C)c(C)c1`, the AC50 in [1] is 34.5 µM (active); in assay [2] it was 32.4 µM (active); in assay [4], 16.3 µM (active); in assay [5], 30 µM (active); in assay [6], 32.3 µM (active); in assay [7] it was 28.2 µM (active). Also, the AC50 in assay [8] was 20 µM (active); in assay [9], 37.5 µM (active); in assay [10], 26 µM (active); in [11], 26.7 µM (active); in assay [12] it was 29.5 µM (active); in assay [13] it was 30.5 µM (active). Besides, the AC50 in [14] is 33.3 µM (active); in [15], 34.1 µM (active); in assay [16] it was 30.7 µM (active); in [17], 35.4 µM (active); in assay [19] it was 30.9 µM (active). The result in assay [3] and in [18] was inactive.

For `COCc1cnc(C2=NC(C)(C(C)C)C(=O)N2)c(C(=O)O)c1` (stereo not drawn), the result in assay [1], in assay [2], in [3], in assay [4], in assay [5] and in assay [6] was inactive. Moreover, the outcome in [7], in [8], in assay [9], in [10], in [11] and in [12] was inactive. The outcome in assay [13], in [14], in assay [15], in assay [16], in assay [17] and in assay [18] was inactive. The outcome in assay [19] was inactive.
